In the library only some 19% were active in any assay of this set; here they are far more common.
TDP1 inh: inhibitors of human tyrosyl-DNA phosphodiesterase TDP1. recombinant TDP1, AlphaScreen DNA substrate cleavage. Potency, µM (doses to about 130 µM), for the others: top-dose activity change, negative = inhibition, actives largely listed as inhibitors. 350,000 tested, 0.28% active; further: nearly all actives have a fitted effect of over 40% in size
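E. coli-derived human Tdp1, 1 nM final. Cpd preinc 15 min RT; substrate 15 nM final, 5 min RT; AS bead mix 10 ug/ml final, 10 min RT. Signal loss = tyrosine-FITC cleavage. No-enzyme wells = max signal.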
DT40 TDP1 CPT: DT40-hTDP1 cell growth loss with CPT | AID 686979 | chicken DT40 Tdp1-/-;hTDP1 cells + 20 nM CPT, ATP luminescence, 48 h | Potency, µM (series often up to 46.2 µM), for the others: top-dose activity change, negative = growth inhibition, most hits filed as inhibitors | 420,000 tested, 12% active; further: nearly all actives have a fitted effect of over 55% in size
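Chicken DT40 Tdp1-/- cells stably complemented with human TDP1 were seeded at 400 cells/well in medium containing 20 nM camptothecin, exposed to pin-transferred compounds, and grown at 37 °C for at least 48 hr. Viability was read as ATP luminescence.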
Gal4-VP16 FLuc: inhibits Gal4-VP16 luciferase reporter, ROR gamma counter-screen | Drosophila S2 Gal4-VP16 UAS-luciferase, luminescence, 20 h | Potency, µM (highest dose often 53.6 µM), for inactives: at the highest dose activity, negative = inhibition, actives largely listed as inhibitors | 310,000 tested, 3.5% active | AID 2546;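 further: Gal4-VP16 expression switched on by copper sulfate through the metallothionein promoter; nearly all actives have a fitted effect of over 50% in size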
RORg inh: blocks mouse ROR gamma transcriptional activity; Drosophila S2 Gal4-RORgamma UAS-luciferase reporter, 20 h; Potency, µM (series often up to 53.6 µM), inactives show at the top dose activity change, negative = inhibition, most hits filed as inhibitors; 310,000 tested, 5.4% active; further: nearly all actives have a fitted effect of over 60% in size
Target sequence (P51450 whole entry, looked up, the tested form may be a part): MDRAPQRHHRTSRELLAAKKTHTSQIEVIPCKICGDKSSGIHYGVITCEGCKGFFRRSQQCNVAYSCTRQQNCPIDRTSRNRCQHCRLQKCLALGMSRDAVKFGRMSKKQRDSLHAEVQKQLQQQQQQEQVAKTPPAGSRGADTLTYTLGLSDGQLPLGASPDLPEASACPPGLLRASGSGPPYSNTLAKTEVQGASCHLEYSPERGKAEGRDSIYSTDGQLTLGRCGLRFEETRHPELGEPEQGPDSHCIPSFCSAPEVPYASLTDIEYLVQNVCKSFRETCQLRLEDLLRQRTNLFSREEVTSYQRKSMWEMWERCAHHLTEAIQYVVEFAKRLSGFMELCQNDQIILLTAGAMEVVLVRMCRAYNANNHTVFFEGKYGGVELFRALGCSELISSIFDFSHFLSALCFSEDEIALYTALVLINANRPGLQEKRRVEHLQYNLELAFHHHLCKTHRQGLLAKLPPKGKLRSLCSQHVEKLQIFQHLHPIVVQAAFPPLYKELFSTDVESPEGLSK
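Drosophila Schneider cells stably carrying a metallothionein-driven Gal4 DBD–ROR gamma fusion and a UAS-Photinus luciferase reporter were exposed to compound for 1 hr, then induced with copper sulfate (700 uM final) for 20 hr at ambient temperature before luminescence reading.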
TDP1 cell noCPT: qHTS for Inhibitors of human tyrosyl-DNA phosphodiesterase 1 (TDP1): qHTS in cells in absence of CPT; DT40 Tdp1-/- hTDP1 cells, no CPT, ATP luminescence, 48 h; Potency, µM (top dose mostly 46.2 µM), for inactives: at the top dose activity change, negative = growth inhibition, usual class: inhibitors; 420,000 tested, 15% active; AID 686978, 2013; further: nearly all actives have a fitted effect of over 55% in size
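Chicken DT40 Tdp1-/- cells complemented with human TDP1, screened without camptothecin (DMSO vehicle only), 400 cells/well. Compounds pin-transferred, cells incubated at 37 °C for at least 48 hr. Growth read as ATP-dependent luminescence (CellTiter-Glo, 30 min at RT).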
Numbers without * were called inactive; ? = inconclusive; · = no result given; [ ] = remark or other dose. The call rests on the fitted dose curve; in most records, active means well fitted curve in the direction sought with a large enough effect; inconclusive means small, poorly fitted or top-dose-only effect, or another doubt; inactive means no such curve, though single readings can be large; an effect the other way counts as inactive or inconclusive. On the % scale 0 is the no-effect control and ±100 the full control effect; potency means the concentration at half of the fitted maximal effect.

SMILES	TDP1 inh	DT40 TDP1 CPT	Gal4-VP16 FLuc	RORg inh	TDP1 cell noCPT
COc1cccc(C(=O)Nc2ccccc2N2CCN(C(=O)c3ccccc3)CC2)c1	0%	?	·	·	21µM*
COC(=O)c1ccc(-n2nnnc2SCC(=O)Nc2ccccc2F)cc1	1%	-19%	?	?	-21%
CC(C)N1CCC1(C)C(=O)Nc1ccc2scnc2c1 (centres undefined)	·	6%	·	·	-12%
CCCn1c(C)nc2c(NC3CCCCC3)nc(C)nc21	7%	·	9%	16µM*	·
CCOc1cccc(C2CC(=O)Nc3cc(OC)c(OC)cc32)c1 (centres undefined)	·	?	18%	?	?
Cc1c(NC(=O)c2cc3ccccc3c(=O)s2)c(=O)n(-c2ccccc2)n1C	5%	-15%	3%	35%	-23%
COCCNc1nc(-c2ccc(OC)cc2C)c2sc(-c3ccccc3)cc2n1	·	21µM*	·	·	16µM*
COC(=O)/C=C1/SC(=NC(=O)c2ccc(F)cc2)NC1=O	4%	-6%	3%	11%	?
CC(=O)c1ccc(N2CCN(C(=O)/C=C/c3ccc(S(=O)(=O)N4CCOCC4)cc3)CC2)cc1	8%	18µM*	2%	-7%	15µM*
Cc1cccc(C)c1OCc1nc2ccccc2c(=O)n1/N=C/c1ccc(OCC(=O)O)cc1	-3%	-26%	?	-7%	?
COc1ccc(C(O)c2ncc(-c3ccccc3)[nH]2)cc1 (centres undefined)	·	-10%	·	·	-10%
CCN(CC)C(=O)N1c2ccccc2Sc2ccccc21	·	?	-7%	?	?
CCn1c(=O)n(CC)c2cc(N)ccc21	6%	4%	-9%	-15%	8%
O=C(NCCc1csc2nc(-c3ccccc3F)nn12)c1ccccc1C(F)(F)F	7%	7.3µM*	·	·	9.2µM*
CCOC(=O)c1c(N)sn(-c2ccccc2C)c1=S	-3%	23µM*	-2%	-19%	26µM*
O=C(NCc1ccncc1)c1cccc(S(=O)(=O)N2CCc3ccccc32)c1	3%	21µM*	·	·	?
Cc1nn(-c2nc3ccccc3s2)c(C)c1Oc1ccccc1O	2%	18µM*	?	?	?
CCOc1ccc(NC(=O)c2c(NC(=O)c3ccncc3)sc3c2CCC(C(C)(C)C)C3)cc1 (centres undefined)	·	?	·	·	21µM*
CCCCN(CCCNC(=O)C1CCN(S(=O)(=O)CC)CC1)c1ccccc1	-1%[56.1 µM]	?	-2%	-18%	?
C=CCNc1ncnc2c1ncn2[C@H]1CN(Cc2ccco2)C[C@@H](CO)O1	·	-12%	·	·	-3%
O=C(NC1CCCCC1)c1ccc(CSc2nc3ccncc3n2Cc2ccccc2F)cc1	0%	?	·	·	?
c1ccc(C2[C@H]3CN(Cc4cccnc4)[C@H](c4ccccc4)C34CC2(c2cccnc2)C4)cc1 (some centres undefined)	16%	?	4%	?	?
Cc1nn(C)cc1C(C)NC(=O)c1cc(COc2cccc3cnccc23)on1 (centres undefined)	3%	10µM*	?	?	?
CCCCCCCCCC1(CC(=O)OCC)SCCN1C(N)=O (centres undefined)	·	?	·	·	15µM*
COc1ccc(-c2ccc(N)[n+](CCCC(=O)O)n2)cc1	-8%[56.1 µM]	-11%	6%[17 µM]	3%[16.9 µM]	22%
SMILES	TDP1 inh	DT40 TDP1 CPT	Gal4-VP16 FLuc	RORg inh	TDP1 cell noCPT
Cc1ccccc1CN1CCCN(CC(=O)Nc2ccc(F)cc2)S1(=O)=O	6%	?	·	·	?
COc1ccc(C2c3ccc4ccccc4c3Oc3ncn(CCCO)c(=N)c32)cc1OC (centres undefined)	5%	?	-21%	-20%	21µM*
O=C1C=C(O)CC(c2ccc(Cl)c(Cl)c2)C1 (centres undefined)	-8%	-4%	·	4%[0.365 µM]	6%
O=C(NCCc1nc2ccccc2[nH]1)/C(=C/c1ccco1)NC(=O)c1ccccc1Br	-4%	?	-10%	?	?
O=C(CCC1N=C2c3ccccc3N=C(SCc3ccc(Cl)cc3)N2C1=O)NC1CCCCC1 (centres undefined)	9%	-86%	·	·	13µM*
O/N=C(\c1ccccn1)C1CC1c1ccccc1 (centres undefined)	6%	?	-13%	13µM*	?
O=C(COc1ccc(Br)cc1Br)NC1CCCC1	0%	4.1µM*	0%	16%	?
CC/C=C/C(=O)N1CC2(CC(c3cccc(NC(=O)COc4ccc(Cl)cc4)c3)=NO2)C[C@H]1C(N)=O (some centres undefined)	-1%	29µM*	?	-6%	?
COc1cccc(C(=O)Nc2ccccc2N2CCCC2)c1	2%	18µM*	0%	8%	?
Cc1ccc2c(c1)C(=O)N1[C@H]3c4cc(C)ccc4OC[C@@H]3[C@H](c3ccccc3)[C@]1(C)C(=O)N2	2%	12µM*	·	·	13µM*
COc1cccc(CN2CCC(N(CCc3ccccc3)Cc3ccccc3)CC2)c1OC	-3%	?	-26%	-8%	29µM*
Cc1cccc(-c2nn(-c3ccccc3)cc2CNCCO)c1	2%	?	·	·	13µM*
C=CCNC(=S)N/N=C/c1ccc(-c2ccc(OC)cc2)o1	7%	4.1µM*	1.8µM*	0.56µM*	4.6µM*
COc1ccc(S(=O)(=O)N2CCCCCC2)cc1C(=O)NCc1ccccc1Cl	-2%	?	·	·	?
CCCc1nnc(NC(=O)CCC(=O)N2CCCCC2)s1	5%	1%	3%	8%	-4%
CCOc1ccccc1CNCc1c(C(=O)O)n(Cc2ccc(F)cc2)c2cc(C)ccc12	0%	13µM*	·	·	5.8µM*
CN(C)CCCN(C(=O)c1cc(-c2cccs2)nc2ccccc12)c1nc2c(F)cccc2s1	10%	?	-23%	?	-11%
C=CCC[C@@H](Cc1ccc(F)cc1)C(=O)OC[C@H](C)NC(=O)[C@@H](CC=C)CC(=O)N(CCO)Cc1ccccc1	-7%	?	·	·	21µM*
CCCCC12CN3CC(C)(CN(C1)C3c1ccc([N+](=O)[O-])o1)C2=O (centres undefined)	4%	-11%	2%	-6%	-11%
Cc1cccc(NC(=S)N(C)Cc2cn(C)c3ccccc23)c1	3%	26µM*	?	?	16µM*
CN(C)c1ccc(-c2ccnc3c2CC(C)(C(=O)NCc2cccc(Cl)c2)O3)cc1 (centres undefined)	·	23µM*	·	·	21µM*
CCc1nc2c(OCCC3CCCCC3)cccn2c1N(C)C(=O)COc1ccccc1	·	16µM*	·	·	?
CCCCOC(=O)c1cccc(NC(=O)CCC(=O)O)c1	2%	4%	-7%	-14%	0%

Source: PubChem BioAssay
